Here are results for 41 molecules from PubChem BioAssay (NCI).

Test [1] is described as follows: NCI Yeast Anticancer Drug Screen. Data for the rad50 strain (AID 155).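 Note: 0% = growth of vehicle-only cultures of the same strain.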 Particulars: S. cerevisiae rad50 strain growth inhibition; at 50.0 µM; active compounds read high. In outline:
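A DNA repair-deficient yeast mutant serves as the test organism; compound-induced growth inhibition is calculated against vehicle-treated cells.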

The nature of test [2]: NCI Yeast Anticancer Drug Screen. Data for the mec2-1 strain (AID 157). Particulars: S. cerevisiae mec2-1 strain, at 50.0 µM, active compounds read high. In outline: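 Compounds were applied to mec2-1 yeast cells. Their growth was then compared with that of vehicle-treated cultures to give growth inhibition.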
A short description of test [3]: NCI Yeast Anticancer Drug Screen. Data for the sgs1 mgt1 strain (AID 161).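 Note: 0% = growth of cultures given vehicle only.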 Conditions: S. cerevisiae sgs1 mgt1 strain, at 50.0 µM, active compounds read high. Summed up:
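This yeast growth screen uses a strain with defined DNA-repair lesions; compound-treated growth is compared with vehicle-treated growth.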

Test [4] can be described thus: NCI Yeast Anticancer Drug Screen. Data for the cln2 rad14 strain (AID 165).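 Note: 0% = growth equal to vehicle treated cultures.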 Particulars: S. cerevisiae cln2 rad14 strain, at 50.0 µM, active compounds read high. In outline:
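Strain: cln2 rad14 yeast, altered in cell cycle control and DNA damage repair. Read-out: growth inhibition vs vehicle.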

Test [5] in a line: NCI Yeast Anticancer Drug Screen. Data for the bub3 strain (AID 167). Conditions: S. cerevisiae bub3 mutant strain, at 50.0 µM, active compounds read high. In outline:
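Inhibition values come from growth of compound-treated mutant yeast normalised to vehicle-treated controls.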

The nature of test [6]: NCI Yeast Anticancer Drug Screen. Data for the mlh1 rad18 strain (AID 175). Conditions: S. cerevisiae mlh1 rad18 strain growth inhibition; at 50.0 µM; active compounds read high. Summed up: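 A repair-deficient yeast strain is exposed to test compound, and growth is scored relative to vehicle-treated controls.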

This is part of a sample that, as a whole, favours compounds with a hit. Of some 79,000 tested, about 15% had one in any assay. Unmarked numbers belong to inactive results. The source made the active and inactive calls. Cut-off read from the data, not from the text of the source: active = growth inhibition above about 70%; inactive = the rest. Where a SMILES comes first, the peptide text is derived from it.

Consider `CC(O)C(N=Cc1nc(-c2ccccc2)oc1O)C(=O)O` (stereo unspecified), for which the growth inhibition in test [1] is -3.25%; in test [2], -6.55%; in test [3], 0%; in test [4] it was 1.2%; in test [5], -0.15%; in test [6], 7.05%.
On to `Cc1nc(/C=C2\C(=O)C=Cc3ccccc32)c(O)o1`, for which the growth inhibition in test [1] was 7.85%; in test [2] it was -6.3%; in test [3], 8.35%; in test [4] it was -63%; in test [5] it was 16%; in test [6], 0.3%.
As to `CCC(O)(CC)c1ccc2ncccc2c1`, the growth inhibition in test [1] is 3.6%; in test [2], 6.05%; in test [3], 7.7%; in test [4], -19.1%; in test [5], -6.65%; in test [6], 7%.
As to `CCOC(=O)c1ccc(Nc2nc3ccc(C(F)(F)F)cc3nc2C(=O)OCC)cc1`, the growth inhibition in test [1] is -24.6%; in test [2] it was 3%; in test [3], -11.9%; in test [4], -12.9%; in test [5], -6.2%; in test [6] it was -12.2%.
As for `O=C(CN(C(=O)OC12CC3CC(CC(C3)C1)C2)C(=O)OC12CC3CC(CC(C3)C1)C2)Oc1ccc([N+](=O)[O-])cc1`, the growth inhibition is 7.75% in test [1]; 7.15% in test [2]; 7.35% in test [3]; 31.8% in test [4]; 13.6% in test [5]; -0.85% in test [6].
`OC1COC2CC(Nc3ccccn3)OC12` (stereo unspecified): the growth inhibition in test [1] was -36.8%; in test [2], -41.2%; in test [3] it was -15.8%; in test [4], 0%; in test [5] it was -10.2%; in test [6], -13.6%.
As to `Cn1c2ccccc2c(=S)c2cc(NC(=O)CCCCC(=O)Nc3ccc4c(c3)c(=S)c3ccccc3n4C)ccc21`, the growth inhibition is 32.2% in test [1]; 22.9% in test [2]; 22.4% in test [3]; 23.5% in test [4]; -4.1% in test [5]; 23.9% in test [6].
For the molecule `Clc1ccc(-c2nc(CSc3ccccn3)cs2)cc1`, the growth inhibition in test [1] is 13.7%; in test [2], -12.4%; in test [3], 49.5%; in test [4] it was -22.2%; in test [5] it was 28.9%; in test [6] it was -6.8%.
As to `Nc1nc2c(-c3ccc([N+](=O)[O-])cc3)nnn2c2ccccc12`, the growth inhibition in test [1] was 12.7%; in test [2], 5.5%; in test [3], 37%; in test [4], 9.7%; in test [5], 22.2%; in test [6], 25.3%.
Turning to `Nc1nc(N)c2nnsc2n1`, the growth inhibition is 13.7% in test [1]; -5.05% in test [2]; 13.3% in test [3]; 16.6% in test [4]; 14.4% in test [5]; 2.9% in test [6].
As to `Cc1n[nH]c(=O)n1Nc1ccccc1`, the growth inhibition in test [1] is 13.2%; in test [2] it was -7.7%; in test [3], 9.1%; in test [4], 13.3%; in test [5], 1.5%; in test [6], 6.6%.
As for `C[n+]1ccc(NN)cc1`, the growth inhibition in test [1] is -3.5%; in test [2], -15.8%; in test [3], 20.3%; in test [4], 12.6%; in test [5], 17.6%; in test [6], 4.4%.
As to `COc1ccc(CCN=C(c2ccccc2)c2ccccc2)cc1OC`, the growth inhibition in test [1] was 22.4%; in test [2], 10.2%; in test [3], 8.75%; in test [4], -27.4%; in test [5] it was 10.3%; in test [6], 12.7%.
In the case of `CCNC(=O)N(C)Cc1ccc(Cl)cc1`, the growth inhibition is -4% in test [1]; 8.7% in test [2]; -11.6% in test [3]; -71.5% in test [4]; -8.95% in test [5]; -5.1% in test [6].
On to `COc1cc(C(=O)CCCC(=O)O)cc(OC)c1OC`, for which the growth inhibition in test [1] is -9.15%; in test [2], 3.4%; in test [3] it was 19.6%; in test [4], 5.85%; in test [5] it was 16.3%; in test [6], 5.3%.
Consider `CCCCCCCCCCCCCCCCC(C)=O`, for which the growth inhibition was 2.2% in test [1]; 20.6% in test [2]; 5% in test [3]; -16.6% in test [4]; 21.9% in test [5]; -11.7% in test [6].
Regarding `O=C(O)Cn1c(=O)n(CC(=O)O)c2ccccc21`, the growth inhibition in test [1] is 6.85%; in test [2], -4.95%; in test [3] it was -4.2%; in test [4], -10%; in test [5], 3.25%; in test [6], -7.65%.
For `CCOC(=O)/C(C#N)=C/Nc1ccncc1`, the growth inhibition is 2.95% in test [1]; -12.4% in test [2]; 16.2% in test [3]; 11.6% in test [4]; 4.25% in test [5]; 16% in test [6].
On to `Nc1nc(N)nc(C2C=CCCC2)n1` (stereo unspecified), for which the growth inhibition in test [1] was -19.6%; in test [2], 1.85%; in test [3], -13%; in test [4], -32.6%; in test [5], -11.4%; in test [6], -18.1%.
In the case of `C=C1CC[C@H]2C(C)=CC[C@H]3C(=C)C(=O)O[C@@H]3[C@@H]12`, the growth inhibition in test [1] was -36.4%; in test [2], -17%; in test [3] it was -24.1%; in test [4], -3.9%; in test [5] it was -15.4%; in test [6], -6%.
Turning to `O=[N+]([O-])c1ccc2c(c1)C(O)c1ccccc1-2` (stereo unspecified), the growth inhibition in test [1] was 35.6%; in test [2], 24.6%; in test [3] it was 12.9%; in test [4] it was 26.9%; in test [5] it was 26.2%; in test [6], 29.1%.
Regarding `Cn1c(=O)cc(CCl)c2ccccc21`, the growth inhibition in test [1] is 26.9%; in test [2] it was 26.6%; in test [3], 44%; in test [4], 28.4%; in test [5], 31.7%; in test [6] it was 52%.
Turning to `CC(=O)OC(CC1(C)C(C)CCC23COC(=O)C2=CCCC31)c1ccoc1` (stereo unspecified), the growth inhibition was 87.3% (active) in test [1]; 82.2% (active) in test [2]; 85.7% (active) in test [3]; 63.5% in test [4]; 81.2% (active) in test [5]; 82% (active) in test [6].
`CNC(=S)NNC(=O)c1ccncc1`: the growth inhibition in test [1] is 11.4%; in test [2], 10.7%; in test [3] it was 13.6%; in test [4], 18.6%; in test [5], -0.65%; in test [6] it was 13.3%.
For `Cc1c([N+](=O)[O-])cc(C(C)(C)C)c(OC(=O)C(C)(C)C)c1[N+](=O)[O-]`, the growth inhibition is 53.4% in test [1]; 44.9% in test [2]; 59.8% in test [3]; 41.5% in test [4]; 92.4% (active) in test [5]; 54.3% in test [6].
In the case of `Cc1ccccc1/C=C/C(=O)O`, the growth inhibition in test [1] was -0.4%; in test [2], -9.95%; in test [3], -0.45%; in test [4], -13.6%; in test [5], -24.4%; in test [6] it was -12.7%.
With `C[n+]1ccccc1C(O)C(O)c1cccc[n+]1C` (stereo unspecified), the growth inhibition was 6.05% in test [1]; 1.65% in test [2]; 8.85% in test [3]; 23.4% in test [4]; -8.45% in test [5]; 9.6% in test [6].
`C=C(S(=O)(=O)CC)S(=O)(=O)CC`: the growth inhibition in test [1] was 28.9%; in test [2], -7.75%; in test [3], -3.8%; in test [4], -53%; in test [5], -6.5%; in test [6], 4.4%.
`CCOC(=O)c1cc2cc(C)cc(C(=O)c3ccc([N+](=O)[O-])cc3)c2[nH]1`: the growth inhibition in test [1] was 15.1%; in test [2], 25.4%; in test [3] it was 30.6%; in test [4] it was 4.15%; in test [5] it was -0.55%; in test [6] it was -16.3%.
For `Cc1ccc2nc(N(C)C)cc(N(C)C)c2c1`, the growth inhibition in test [1] is -7.1%; in test [2], 6%; in test [3], 0.2%; in test [4], -100%; in test [5], -4.1%; in test [6], 7.9%.
Consider `Cc1cc(C)c(S(=O)(=O)Nc2ccccc2F)c(C)c1`, for which the growth inhibition was 40.1% in test [1]; 30.7% in test [2]; 62.9% in test [3]; 7.3% in test [4]; 29.4% in test [5]; 56.9% in test [6].
With `Nc1nc(-c2ccccc2)cc(-c2ccc(F)cc2)c1-c1ccc(Cl)cc1`, the growth inhibition is 16.9% in test [1]; -9.2% in test [2]; 20.4% in test [3]; 24.6% in test [4]; -0.95% in test [5]; -73.5% in test [6].
As to `CC(=O)C1=CCC2c3[nH]c4ccccc4c3CCN2C1` (stereo unspecified), the growth inhibition is 17.6% in test [1]; 4.1% in test [2]; 20.3% in test [3]; 25.7% in test [4]; 1.5% in test [5]; 18.9% in test [6].
Consider `NC(CC1C(=O)Nc2ccccc21)C(=O)O` (stereo unspecified), for which the growth inhibition in test [1] was -32.5%; in test [2], -14.9%; in test [3] it was -11.3%; in test [4], -60.6%; in test [5] it was -0.8%; in test [6], -8.9%.
With `NC(Cc1cnc[nH]1)C(=O)NC(Cc1ccc(O)cc1)C(=O)O` (stereo not drawn) (H-His-Tyr-OH; configuration not given here), the growth inhibition is 7.6% in test [1]; -23% in test [2]; 7.2% in test [3]; 16.6% in test [4]; 9.85% in test [5]; 22% in test [6].
In the case of `CC(C)C(O)C(C)(C)CO` (stereo unspecified), the growth inhibition in test [1] is 10.7%; in test [2], -15.2%; in test [3] it was 4.75%; in test [4] it was 2.3%; in test [5] it was 11.1%; in test [6] it was 32.6%.
For `Nc1cccc(N=[N+]([O-])c2cccc(N)c2)c1`, the growth inhibition is 18.9% in test [1]; 8.05% in test [2]; -10.5% in test [3]; -22.1% in test [4]; 12.2% in test [5]; 27.6% in test [6].
As for `CCCCCCCC/C=C\CCCCCCCC(=O)Cl`, the growth inhibition in test [1] was -19%; in test [2], -33.8%; in test [3], -14%; in test [4] it was -55.9%; in test [5] it was -8.85%; in test [6], -23.1%.
In the case of `COc1ccc(-c2cc(=O)c3cc(C)c(C)c(C(=O)O)c3o2)cc1`, the growth inhibition was -10.5% in test [1]; -2.95% in test [2]; -5.4% in test [3]; 10.8% in test [4]; -8.7% in test [5]; 0.75% in test [6].
As to `CC(=O)OC1CCC2(C)C3=CCC4(C)C(C(C)=O)=CCC4C3CCC2C1` (stereo unspecified), the growth inhibition in test [1] is -27.9%; in test [2], -21.9%; in test [3], -29.2%; in test [4], 12.6%; in test [5], -22.9%; in test [6] it was -23.1%.
`O=c1cc(-c2ccccc2F)[nH]c2ccc(N3CCCC3)cc12`: the growth inhibition in test [1] was 13.6%; in test [2], 6.2%; in test [3], 25.5%; in test [4], 0.65%; in test [5], 22.3%; in test [6] it was 23.6%.
